Compounds with a hit are over-represented: about 12% of the library has one in this group of screens.
ALDH1A1 inh = inhibitors of human aldehyde dehydrogenase 1A1; Purified ALDH1A1, NADH fluorescence, propionaldehyde substrate; AID 1030; P00352; 220,000 compounds, 7.3% hits; Potency, µM (doses to about 75.3 µM), inactives show at the top dose activity, negative = inhibition, hits mostly inhibitors; active = well fitted inhibition curve with a large enough effect, not every such curve was filed as active; inconclusive = small, poorly fitted or top-dose-only effect, or another doubt; inactive = no such curve, though single readings can be large or run the other way;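 also: plate controls were no enzyme wells and a reference inhibitor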
Target sequence (P00352 whole entry, looked up): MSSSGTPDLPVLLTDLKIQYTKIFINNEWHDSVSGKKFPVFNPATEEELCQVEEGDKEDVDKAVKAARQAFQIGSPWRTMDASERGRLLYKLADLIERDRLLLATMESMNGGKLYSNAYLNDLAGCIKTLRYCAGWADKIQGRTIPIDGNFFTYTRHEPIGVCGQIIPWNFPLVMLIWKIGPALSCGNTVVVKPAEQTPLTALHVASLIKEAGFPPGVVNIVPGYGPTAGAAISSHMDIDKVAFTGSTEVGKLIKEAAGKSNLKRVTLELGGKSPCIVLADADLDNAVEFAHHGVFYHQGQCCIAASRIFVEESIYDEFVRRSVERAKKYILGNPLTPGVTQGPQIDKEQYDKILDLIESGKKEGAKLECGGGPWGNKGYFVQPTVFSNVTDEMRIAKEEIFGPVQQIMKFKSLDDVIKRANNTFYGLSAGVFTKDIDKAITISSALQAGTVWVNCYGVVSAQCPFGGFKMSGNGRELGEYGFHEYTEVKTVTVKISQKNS
RORg inh = blocks mouse ROR gamma transcriptional activity; P51450; Potency, µM (titrated, usually from 53.6 µM), for inactives: at the top dose activity change, negative = inhibition, most hits filed as inhibitors; Drosophila S2 Gal4-RORgamma UAS-luciferase reporter, 20 h; 310,000 compounds, 5.4% hits; also: nearly all actives have a fitted effect of over 60% in size
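Drosophila Schneider cells stably carrying a metallothionein-driven Gal4 DBD–ROR gamma fusion and a UAS-Photinus luciferase reporter were exposed to compound for 1 hr, then induced with copper sulfate (700 uM final) for 20 hr at ambient temperature before luminescence reading.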
PLK1 PBD block = PLK1 (human) polo-box domain binding inhibition | P53350 | 360,000 compounds, 2.8% hits | AID 720504 | Plk1 PBD binding of FITC phosphopeptide, fluorescence polarization | Potency, µM, for inactives: max response, negative = inhibition, hits mostly inhibitors; also: series mostly up to about 57 µM; nearly all actives have a fitted effect of over 65% in size
VP16 counter = inhibits Gal4-VP16 luciferase reporter, ROR gamma counter-screen; 310,000 compounds, 3.5% hits; Potency, µM (titrated, usually from 53.6 µM), inactives show at the top dose activity, negative = inhibition, most hits filed as inhibitors; Drosophila S2 Gal4-VP16 UAS-luciferase, luminescence, 20 h;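 also: Gal4-VP16 expression switched on by copper sulfate through the metallothionein promoter; nearly all actives have a fitted effect of over 50% in size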
Sfp inh = blocks B. subtilis Sfp PPTase activity. Biochemical Sfp PPTase activity, qHTS. 310,000 compounds, 3.5% hits. Potency, µM, for inactives: largest response in the series, negative = inhibition, actives largely listed as inhibitors. Q9F4F7. AID 1490;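 also: the enzyme is Sfp with the accession as filed and its product quenches rhodamine fluorescence; 0% = enzyme reaction without inhibitor and -100% = no enzyme wells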
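Compounds were incubated with enzyme (final 15 nM) for 15 min at room temperature before substrate addition started the reaction. Fluorescence at 525 nm excitation, 598 nm emission was recorded immediately and after 30 minutes.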
* marks the source's active call; other numbers are inactive results; ? = inconclusive; . = no result shown; [ ] = dose if it differs, or a comment. Unless noted, calls follow the shape of the dose curve; as a rule, active = well fitted curve in the direction sought with a large enough effect; inconclusive = small, poorly fitted or top-dose-only effect, or another doubt; inactive = no such curve, though single readings can be large; an effect the other way counts as inactive or inconclusive. Unless noted, % is scaled to controls: 0 for no effect and ±100 for the full control effect; potency is read from the fitted curve at half-maximal effect.

SMILES	ALDH1A1 inh	RORg inh	PLK1 PBD block	VP16 counter	Sfp inh
CCOC(=O)c1cnc(-n2nc(C)cc2C)nc1Nc1ccc(OC)cc1	-10%	1.6µM*	-7%	2.5µM*	19%
CCc1c(-c2cccc(OC)c2)ncn1Cc1cccc(-c2ccccc2)c1	.	.	-12%	.	.
Cc1cc(C)c2cc(CN(CCO)C(=O)Nc3ccc(Cl)cc3)c(=O)[nH]c2c1	?	-27%	2%	-24%	16%
CCS(=O)(=O)N1CCC(C(=O)NCc2cccnc2)CC1	20%	0%	-1%	-5%	32%
CC1Cc2nc(SCC(=O)N3CCOCC3)n(-c3ccccc3)c(=O)c2S1 (stereo not drawn)	5%	12%	2%	4%	8%
CCOn1c(=O)c(-c2ccc(Br)cc2)[n+]([O-])c2ccccc21	.	-14%	-5%	4%	6%
Cc1ccc2nc3c(nc2c1C)C(O)=C3O	.	-2%	11µM*	-10%	-16%
COc1cccc(-c2nnc(Nc3nc4c(F)cccc4s3)o2)c1	?	?	21µM*	3.5µM*	13%
CCN(CC)C(=O)COc1ccc(/C(C)=N/Nc2ncc(Cl)cc2Cl)cc1	11%	6.3µM*	-1%	?	79µM*
CO[C@H]1COC(=O)[C@H]2CCCN2C(=O)[C@@H](C)COC(=O)C/C=C\[C@@H]1C	21%[13.5 µM]	1%[10 µM]	.	-10%[10 µM]	11%
COc1ccccc1/C=N/NC(=O)c1ccc(-c2ccccc2)cc1	3%	11µM*	30µM*	?	-4%
CCn1c(C(=O)O)c(S(=O)(=O)c2ccc(Cl)cc2)c2ccccc21	.	-5%	2%	-6%	-1%
c1ccc(COC2CCCN(Cc3nc(Cc4ccccc4)no3)C2)cc1 (stereo not drawn)	14µM*	-1%	-1%	-12%	2%
Cc1nnc(NCC=Cc2ccccc2)s1	.	.	2%	.	.
O=C(O)C1CN(c2ncccc2[N+](=O)[O-])C1	8%	-1%	13µM*	3%	20%
O=c1cc(O)c(-c2ccccc2Cl)c(Cl)[nH]1	9%	0%	0%	0%	89µM*
CCCCc1c(Cc2cccc(F)c2)ncn1CCc1ccccc1OC	.	.	2%	.	.
Fc1cccc(NC(=S)N2CCCC2)c1	21%	-18%	-19%	?	6%
COc1ccc(S(=O)(=O)Nc2ccccn2)c(C)c1C	25µM*	-1%	-1%	-25%	7%
Cc1ccccc1NC(=S)NCCc1ccccc1	?	29%	-2%	-6%	8%
CC(C)(C)c1cc[n+](/C(C(=S)NC2CC2)=C(/[O-])c2ccc(Cl)s2)cc1	?	?	-19%	-20%	56µM*
Cc1ccc(CNc2nc3ccccc3n2C)cc1	.	10µM*	-1%	?	-1%
Cc1c(C(=O)NCc2ccc(C(C)C)cc2)sc(=O)n1Cc1ccc(S(=O)(=O)N(C)C)cc1	.	.	-1%	.	.
CC(C)(C)c1ccc(OCC(=O)N/N=C/c2cc(Br)ccc2OC(=O)c2ccco2)cc1	1%	0.25µM*	-7%	1.3µM*	10%
Cc1ccc2ncccc2c1NC(=S)NC(=O)c1ccccc1	?	8.9µM*	-11%	25%	-6%
COc1ccc(C(=O)CCNc2cccc(Cl)c2)cc1	3.2µM*	16%	-14%	?	25%
Cc1cccc(-c2cc(NCCc3cccnc3)n3nccc3n2)c1	.	.	3%	.	.
COc1cccc(CNn2cnnc2)c1O	13µM*	17%	-12%	-5%	-8%
O=C1CC(SC(=S)C2CCCC2=O)C(=O)N1 (stereo not drawn)	.	.	13µM*	.	.
CN(C(=O)/C=C/c1ccc(F)cc1)C1CCCCC1	.	.	0%	.	.
